According to PubChem BioAssay AID1159580 (chemical genetic matrix, 2015):
Several values for one entry are separate records, joined by “and”; a condition that tells them apart may be missing. Identical values can stand only once. The campaign covered roughly 5,500 compounds. About 2,000 (36%) were called active. Another 18% or so got no clear call; they are omitted. No stated cut-off is given here; in the data, active means normalized growth mostly below about 0.91 (no sharp cut-off); inconclusive means no clear call, values can overlap the other calls; inactive means mostly above about 0.92. The list shows a part of the results.

Assay: chemical genetic growth profiling, strain panel (AID 1159580);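 further: tested at 20 µM; growth read once vehicle control cultures reached saturation at 30 °C; 1 = growth at the plate median or of vehicle wells; lower values mean less growth of the strain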
Settings: S. cerevisiae deletion strains, growth OD

Measured: normalized growth

CCN(CC)CCNC(=O)c1cc(Br)c(N)cc1OC
inactive: locus YAL021C, strain ccr4, active compounds read low 0.984 | locus YAL026C, strain drs2, active compounds read low 0.997 | locus YAL030W, strain snc1, active compounds read low 0.997 | locus YBL061C, strain skt5, active compounds read low 0.992 | locus YBR009C, strain hhf1, active compounds read low 1.02 | locus YBR021W, strain FUR4, active compounds read low 1.03 | locus YBR023C, strain chs3, active compounds read low 0.992 | locus YBR171W, strain sec66, active compounds read low 0.983 | locus YBR229C, strain ROT2, active compounds read low 0.957 | locus YBR231C, strain swc5, active compounds read low 0.981 | locus YBR279W, strain paf1, active compounds read low 0.991 | locus YCL011C, strain gbp2, active compounds read low 0.978 | locus YCL016C, strain dcc1, active compounds read low 0.992 | locus YCL029C, strain bik1, active compounds read low 0.989 | locus YCL061C, strain MRC1, active compounds read low 0.984 | locus YCL069W, strain vba3, active compounds read low 0.987 | locus YCR088W, strain abp1, active compounds read low 0.981 | locus YDL005C, strain med2, active compounds read low 0.989 | locus YDL035C, strain GPR1, active compounds read low 0.986 | locus YDL040C, strain nat1, active compounds read low 1 | locus YDL074C, strain BRE1, active compounds read low 0.947 | locus YDL101C, strain DUN1, active compounds read low 0.976 | locus YDL134C, strain PPH21, active compounds read low 1.01 | locus YDL185W, strain tfp1, active compounds read low 0.983 | locus YDL192W, strain arf1, active compounds read low 0.983 | locus YDR001C, strain nth1, active compounds read low 0.979 | locus YDR069C, strain doa4, active compounds read low 1.01 | locus YDR101C, strain arx1, active compounds read low 0.979 | locus YDR137W, strain rgp1, active compounds read low 1.04 | locus YDR159W, strain sac3, active compounds read low 1 | locus YDR162C, strain NBP2, active compounds read low 1 | locus YDR195W, strain ref2 0.967 | locus YDR297W, strain sur2, active compounds read low 0.976 | locus YDR318W, strain mcm21, active compounds read low 1 | locus YDR334W, strain swr1, active compounds read low 0.954 | locus YDR335W, strain msn5, active compounds read low 0.987 | locus YDR388W, active compounds read low 0.989 | locus YDR392W, strain spt3, active compounds read low 0.932 | locus YDR502C, strain sam2, active compounds read low 0.983 | locus YEL003W, strain gim4, active compounds read low 0.979 | locus YEL037C, strain rad23, active compounds read low 0.985 | locus YEL061C, strain CIN8 (second series), active compounds read low 0.982 | locus YEL061C, strain CIN8, active compounds read low 0.978 | locus YER015W, strain faa2, active compounds read low 0.986 | locus YER016W, strain bim1, active compounds read low 0.997 | locus YER110C, active compounds read low 0.978 | locus YER111C, strain swi4, active compounds read low 1.01 | locus YER155C, strain BEM2 (second series), active compounds read low 1 | locus YER155C, strain BEM2, active compounds read low 1 | locus YER167W, strain BCK2, active compounds read low 1.01 | locus YFR010W, strain ubp6, active compounds read low 0.984 | locus YGL078C, strain dbp3, active compounds read low 0.974 | locus YGL086W, strain mad1, active compounds read low 0.98 | locus YGL167C, strain pmr1, active compounds read low 0.98 | locus YGL173C, strain kem1, active compounds read low 0.991 | locus YGL227W, strain vid30, active compounds read low 0.995 | locus YGL240W, strain doc1, active compounds read low 0.993 | locus YGL248W, strain PDE1, active compounds read low 0.971 | locus YGL253W, strain hxk2, active compounds read low 0.982 | locus YGR078C, strain PAC10, active compounds read low 0.975 | locus YGR135W, strain pre9, active compounds read low 1.04 | locus YGR252W, strain gcn5, active compounds read low 1.02 | locus YHR013C, strain ard1, active compounds read low 0.972 | locus YHR027C, strain rpn1, active compounds read low 0.976 | locus YHR030C, strain SLT2, active compounds read low 0.997 and 0.978 | locus YHR079C, strain IRE1 (second series), active compounds read low 0.989 | locus YHR079C, strain IRE1, active compounds read low 1 | locus YHR094C, strain hxt1, active compounds read low 0.985 | locus YHR129C, strain ARP1, active compounds read low 1 | locus YHR142W, strain chs7, active compounds read low 0.97 | locus YHR200W, strain rpn10, active compounds read low 0.994 | locus YIL066C, strain RNR3, active compounds read low 0.965 | locus YIL073C, strain SPO22, active compounds read low 1.04 | locus YIL125W, strain kgd1, active compounds read low 0.985 | locus YIR030C, strain dcg1, active compounds read low 0.986 | locus YJL092W, strain hpr5, active compounds read low 0.973 | locus YJL095W, strain BCK1 (second series), active compounds read low 0.99 | locus YJL095W, strain BCK1, active compounds read low 0.962 and 0.993 | locus YJL115W, strain asf1, active compounds read low 0.966 | locus YJL129C, strain trk1, active compounds read low 0.99 | locus YJL134W, strain LCB3, active compounds read low 0.994 | locus YJL154C, strain vps35, active compounds read low 0.986 | locus YJL164C, strain tpk1, active compounds read low 1.01 | locus YJL166W, strain qcr8, active compounds read low 0.998 | locus YJL168C, strain set2, active compounds read low 0.987 | locus YJL187C, strain SWE1 (second series), active compounds read low 0.944 | locus YJL187C, strain SWE1, active compounds read low 0.993
